Results published in PubChem BioAssay AID1159580 (chemical genetic matrix, 2015).
Screen size: about 5,500 compounds; about 2,000 (36%) were called active. Not shown: some 18% with an inconclusive outcome. Cut-off read from the data, not from the text of the source: active = normalized growth mostly below about 0.91 (no sharp cut-off); inconclusive = no clear call, values can overlap the other calls; inactive = mostly above about 0.92. The list shows a part of the results.

Assay: chemical genetic growth profiling, strain panel (AID 1159580);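 note: tested at 20 µM; growth read once vehicle control cultures reached saturation at 30 °C; 1 = growth at the plate median or of vehicle wells; lower values mean less growth of the strain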
Conditions: S. cerevisiae deletion strains, growth OD

Measured: normalized growth

COC(=O)c1c(OC)cc2c(c1C)Oc1c(Cl)c(OC(C)=O)c(Cl)c(C)c1C(=O)O2
inactive: locus YAL021C, strain ccr4, stronger effect = lower value 1.02 | locus YAL026C, strain drs2, stronger effect = lower value 1 | locus YAL030W, strain snc1, stronger effect = lower value 0.994 | locus YBL061C, strain skt5, stronger effect = lower value 0.977 | locus YBR009C, strain hhf1, stronger effect = lower value 1.02 | locus YBR021W, strain FUR4, stronger effect = lower value 1.03 | locus YBR023C, strain chs3, stronger effect = lower value 0.978 | locus YBR171W, strain sec66, stronger effect = lower value 1 | locus YBR229C, strain ROT2, stronger effect = lower value 0.989 | locus YBR231C, strain swc5, stronger effect = lower value 0.987 | locus YBR279W, strain paf1, stronger effect = lower value 0.982 | locus YCL011C, strain gbp2, stronger effect = lower value 1.02 | locus YCL016C, strain dcc1, stronger effect = lower value 0.99 | locus YCL029C, strain bik1, stronger effect = lower value 1.01 | locus YCL061C, strain MRC1, stronger effect = lower value 1.01 | locus YCL069W, strain vba3, stronger effect = lower value 0.998 | locus YCR088W, strain abp1, stronger effect = lower value 0.988 | locus YDL005C, strain med2, stronger effect = lower value 1 | locus YDL035C, strain GPR1, stronger effect = lower value 1.01 | locus YDL040C, strain nat1, stronger effect = lower value 0.955 | locus YDL074C, strain BRE1, stronger effect = lower value 1.05 | locus YDL101C, strain DUN1, stronger effect = lower value 1.01 | locus YDL134C, strain PPH21, stronger effect = lower value 1.02 | locus YDL185W, strain tfp1, stronger effect = lower value 1.01 | locus YDL192W, strain arf1, stronger effect = lower value 1.01 | locus YDR001C, strain nth1, stronger effect = lower value 0.992 | locus YDR069C, strain doa4, stronger effect = lower value 0.998 | locus YDR101C, strain arx1, stronger effect = lower value 1.01 | locus YDR137W, strain rgp1, stronger effect = lower value 0.947 | locus YDR159W, strain sac3, stronger effect = lower value 0.948 | locus YDR162C, strain NBP2, stronger effect = lower value 1.03 | locus YDR195W, strain ref2 1.03 | locus YDR297W, strain sur2, stronger effect = lower value 1 | locus YDR318W, strain mcm21, stronger effect = lower value 1 | locus YDR334W, strain swr1, stronger effect = lower value 0.99 | locus YDR335W, strain msn5, stronger effect = lower value 1 | locus YDR388W, stronger effect = lower value 1.01 | locus YDR392W, strain spt3, stronger effect = lower value 0.866 | locus YDR502C, strain sam2, stronger effect = lower value 1 | locus YEL003W, strain gim4, stronger effect = lower value 1 | locus YEL037C, strain rad23, stronger effect = lower value 0.984 | locus YEL061C, strain CIN8 (second series), stronger effect = lower value 0.979 | locus YEL061C, strain CIN8, stronger effect = lower value 0.999 | locus YER015W, strain faa2, stronger effect = lower value 1.01 | locus YER016W, strain bim1, stronger effect = lower value 0.971 | locus YER110C, stronger effect = lower value 1.02 | locus YER111C, strain swi4, stronger effect = lower value 0.985 | locus YER155C, strain BEM2 (second series), stronger effect = lower value 1.01 | locus YER155C, strain BEM2, stronger effect = lower value 0.992 | locus YER167W, strain BCK2, stronger effect = lower value 1.02 | locus YFR010W, strain ubp6, stronger effect = lower value 0.975 | locus YGL078C, strain dbp3, stronger effect = lower value 1.01 | locus YGL086W, strain mad1, stronger effect = lower value 1.02 | locus YGL167C, strain pmr1, stronger effect = lower value 0.942 | locus YGL173C, strain kem1, stronger effect = lower value 0.983 | locus YGL227W, strain vid30, stronger effect = lower value 1 | locus YGL240W, strain doc1, stronger effect = lower value 0.964 | locus YGL248W, strain PDE1, stronger effect = lower value 1.01 | locus YGL253W, strain hxk2, stronger effect = lower value 0.977 | locus YGR078C, strain PAC10, stronger effect = lower value 1.01 | locus YGR135W, strain pre9, stronger effect = lower value 1.01 | locus YGR252W, strain gcn5, stronger effect = lower value 1.11 | locus YHR013C, strain ard1, stronger effect = lower value 0.966 | locus YHR027C, strain rpn1, stronger effect = lower value 1 | locus YHR030C, strain SLT2, stronger effect = lower value 1 | locus YHR079C, strain IRE1 (second series), stronger effect = lower value 0.997 | locus YHR094C, strain hxt1, stronger effect = lower value 1.01 | locus YHR129C, strain ARP1, stronger effect = lower value 1 | locus YHR142W, strain chs7, stronger effect = lower value 0.985 | locus YHR200W, strain rpn10, stronger effect = lower value 1.02 | locus YIL066C, strain RNR3, stronger effect = lower value 1.03 | locus YIL073C, strain SPO22, stronger effect = lower value 1.09 | locus YIL125W, strain kgd1, stronger effect = lower value 1.02 | locus YIR030C, strain dcg1, stronger effect = lower value 0.998 | locus YJL092W, strain hpr5, stronger effect = lower value 0.992 | locus YJL095W, strain BCK1 (second series), stronger effect = lower value 0.975 | locus YJL095W, strain BCK1, stronger effect = lower value 1.02 | locus YJL115W, strain asf1, stronger effect = lower value 0.996 | locus YJL129C, strain trk1, stronger effect = lower value 1.01 | locus YJL134W, strain LCB3, stronger effect = lower value 0.998 | locus YJL154C, strain vps35, stronger effect = lower value 0.972 | locus YJL164C, strain tpk1, stronger effect = lower value 1.01 | locus YJL166W, strain qcr8, stronger effect = lower value 1.01 | locus YJL168C, strain set2, stronger effect = lower value 0.996 | locus YJL187C, strain SWE1 (second series), stronger effect = lower value 1.02 | locus YJL187C, strain SWE1, stronger effect = lower value 0.975 | locus YJR043C, strain POL32, stronger effect = lower value 1.04 | locus YKL009W, strain mrt4, stronger effect = lower value 1.01 | locus YKL068W, stronger effect = lower value 0.988 | locus YKL085W, strain MDH1 (second series), stronger effect = lower value 1 | locus YKL085W, strain MDH1, stronger effect = lower value 1 | locus YKL160W, strain elf1, stronger effect = lower value 0.982 | locus YKL190W, strain CNB1, stronger effect = lower value 1.01 | locus YKR001C, strain vps1, stronger effect = lower value 1.04 | locus YKR026C, strain gcn3, stronger effect = lower value 0.996 | locus YKR091W, strain srl3, stronger effect = lower value 0.989 | locus YLL001W, strain dnm1, stronger effect = lower value 0.992 | locus YLL026W, stronger effect = lower value 1 | locus YLL041C, strain sdh2, stronger effect = lower value 0.988 | locus YLR027C, strain aat2, stronger effect = lower value 0.986 | locus YLR039C, strain RIC1, stronger effect = lower value 1.02 | locus YLR058C, strain SHM2, stronger effect = lower value 1 | locus YLR102C, strain apc9, stronger effect = lower value 1.01 | locus YLR221C, strain rsa3, stronger effect = lower value 1.01 | locus YLR258W, strain gsy2, stronger effect = lower value 0.998 | locus YLR262C, strain YPT6 (second series), stronger effect = lower value 0.979 | locus YLR262C, strain YPT6, stronger effect = lower value 1.03 | locus YLR268W, strain sec22, stronger effect = lower value 1.02 | locus YLR320W, strain mms22, stronger effect = lower value 0.946 | locus YLR330W, strain CHS5, stronger effect = lower value 0.998 | locus YLR342W, strain FKS1 (second series), stronger effect = lower value 1.05 | locus YLR342W, strain FKS1, stronger effect = lower value 0.978 | locus YLR357W, strain rsc2, stronger effect = lower value 1.02 | locus YLR370C, strain arc18, stronger effect = lower value 0.973 | locus YLR371W, strain rom2, stronger effect = lower value 1.01 | locus YLR384C, strain iki3, stronger effect = lower value 0.961 | locus YLR418C, strain cdc73, stronger effect = lower value 1.07 | locus YML016C, strain PPZ1, stronger effect = lower value 1 | locus YML032C, strain rad52, stronger effect = lower value 1.02 | locus YML120C, strain ndi1, stronger effect = lower value 1.01 | locus YML124C, strain tub3, stronger effect = lower value 1.03 | locus YMR058W, strain fet3, stronger effect = lower value 0.988 | locus YMR078C, strain ctf18, stronger effect = lower value 1.01 | locus YMR125W, strain sto1, stronger effect = lower value 0.997 | locus YMR129W, stronger effect = lower value 0.999 | locus YMR205C, strain PFK2, stronger effect = lower value 0.981 | locus YMR223W, strain ubp8, stronger effect = lower value 1 | locus YMR231W, strain pep5, stronger effect = lower value 0.974 | locus YMR263W, strain SAP30, stronger effect = lower value 1.02 | locus YMR307W, strain GAS1, stronger effect = lower value 1.03 | locus YNL067W, strain RPL9B, stronger effect = lower value 1.02 | locus YNL071W, strain lat1, stronger effect = lower value 0.997 | locus YNL209W, strain ssb2, stronger effect = lower value 1.01 | locus YNL233W, strain BNI4, stronger effect = lower value 1.03 | locus YNL248C, strain rpa49, stronger effect = lower value 0.995 | locus YNL250W, strain rad50, stronger effect = lower value 1.02 | locus YNL271C, strain bni1, stronger effect = lower value 1.02 | locus YNL298W, strain CLA4, stronger effect = lower value 1.03 | locus YNL307C, strain MCK1, stronger effect = lower value 1 | locus YNL322C, strain KRE1 (second series), stronger effect = lower value 1.02 | locus YNR049C, strain mso1, stronger effect = lower value 0.982 | locus YNR052C, strain pop2, stronger effect = lower value 1.01 | locus YOL006C, strain TOP1, stronger effect = lower value 1.29 | locus YOL012C, strain htz1 1.01 | locus YOL147C, strain pex11, stronger effect = lower value 0.999 | locus YOR001W, strain rrp6, stronger effect = lower value 0.988 | locus YOR061W, strain CKA2, stronger effect = lower value 1 | locus YOR069W, strain VPS5, stronger effect = lower value 1.01 | locus YOR070C, strain gyp1, stronger effect = lower value 0.974 | locus YOR080W, strain dia2, stronger effect = lower value 0.977 | locus YOR083W, strain WHI5, stronger effect = lower value 1.03 | locus YOR106W, strain vam3, stronger effect = lower value 1.03 | locus YOR136W, strain idh2, stronger effect = lower value 1.04 | locus YOR144C, strain elg1, stronger effect = lower value 1 | locus YOR184W, strain ser1, stronger effect = lower value 0.995 | locus YOR265W, strain rbl2, stronger effect = lower value 0.981 | locus YOR270C, strain vph1, stronger effect = lower value 0.96 | locus YOR290C, strain snf2, stronger effect = lower value 0.999 | locus YOR316C, strain cot1, stronger effect = lower value 1 | locus YPL051W, strain arl3, stronger effect = lower value 0.976 | locus YPL055C, strain LGE1, stronger effect = lower value 1.07 | locus YPL078C, strain atp4, stronger effect = lower value 0.996 | locus YPL106C, strain sse1, stronger effect = lower value 1.07 | locus YPL240C, strain hsp82, stronger effect = lower value 1 | locus YPR119W, strain clb2, stronger effect = lower value 1 | locus YPR141C, strain kar3, stronger effect = lower value 1.01 | locus YPR163C, strain tif3, stronger effect = lower value 1.02 | locus YPR167C, strain met16, stronger effect = lower value 0.992 | strain wtn01, stronger effect = lower value 1.03
